Results: PubChem BioAssay (NCI)
About 79,000 compounds went through this panel and 15% of them were active in at least one assay; those are over-represented in the sample as a whole. Unmarked numbers belong to inactive results. Activity calls are given as the source filed them. Cut-off read from the data, not from the text of the source: active = growth inhibition above about 70%; inactive = the rest.

experiment: NCI Yeast Anticancer Drug Screen. Data for the bub3 strain (AID 167); details: S. cerevisiae bub3 mutant strain, at 50.0 µM, stronger effect = higher value
Description: Growth inhibition of yeast strains with defined genetic alterations is measured as a screen for potential anti-cancer activity. Selected strains with alterations in DNA damage repair or cell cycle control were exposed to compounds and growth inhibition was measured relative to vehicle treated controls. The strain used in this assay is bub3

Row | Structure (SMILES) | growth inhibition
1 | COC(=O)c1n[nH]n(Cc2cccs2)c1=O (tested in a mixture with another compound) | 10.6%
2 | Cc1cc(C)c(C2[C@H]3C(=O)N(c4ccc(Cc5ccc(N6C(=O)[C@@H]7ON(c8ccccc8)C(c8c(C)cc(C)cc8C)[C@@H]7C6=O)cc5)cc4)C(=O)[C@H]3ON2c2ccccc2)c(C)c1 (stereo not given in full) | 29.4%
3 | C=COC(=O)c1ccccc1O | -36.8%
4 | CCN(CC)CCOc1ccc2ccccc2c1C(Cc1ccccc1)NCCO (stereo not given) | 3%
5 | N=C(N)C=O | 1.45%
6 | C=CCc1ccc(OC(=O)Nc2ccc(S(=O)(=O)NC3CCCCC3)cc2)c(OC)c1 | 11.8%
7 | Cc1ccc(/C(O)=C/c2nc3ccc([N+](=O)[O-])cc3nc2/C=C(\O)c2ccc(C)cc2)cc1 | -19.2%
8 | [N-]=[N+]=Nc1nc2c(N)ncnc2n1C1OC(CO)C(O)C1O (stereo not given) | -1.35%
9 | Nc1cc(Cc2ccccc2)ccc1O | 31.2%
10 | O=C(CCc1ccccc1Cl)CC(=O)CC(O)(c1ccccc1)c1ccccc1 | 39.4%
11 | CSC1(SC2=NCCN2)SC2(NCCN2)S1 | -1.55%
12 | Nc1ccc(Cn2ccc(=O)[nH]c2=O)cc1 | -11.2%
13 | C/C(=N/O)c1sc(-c2nc(C)c(/C(C)=N\O)s2)nc1C | -6.6%
14 | O=c1c2ccccc2nc(-c2ccccc2)n1NC(=S)Nc1ccccc1 | -19.9%
15 | O=C(O)C1C=CC2OC2C1C(=O)O (stereo not given) | 1.1%
16 | O=C1NCCCC1O (stereo not given) | -6.1%
17 | CN(C)c1ccc2c(N(C)C)cc(N(C)C)[n+](C)c2c1 | -2%
18 | CCCNC(=O)Nc1ccc(Nc2ccccc2)cc1 | 18.2%
19 | COCC(C)(CO)CC(C)CO (stereo not given) | -7.1%
20 | CC(C)CCCC(C)C1CCC2(C)C3CCC(C(C)O)C(C)(CCCO)C3CCC12C (stereo not given) | 23.8%

Row | Structure (SMILES) | growth inhibition
21 | Cc1cc[n+]2c(c1)-c1cc(C)cc[n+]1CC2 | 0.6%
22 | C1CCC(NCSC2=NCCS2)CC1 | 7.95%
23 | N=C(N)N1CCC(N2CCOCC2)CC1 | 4.75%
24 | Nc1nnc(/C=C/c2ccc(Cl)cc2)o1 | -18.6%
25 | COc1ccc(/C=C2\N=C(c3ccc(Cl)cc3)OC2=O)cc1Br | 12.8%
26 | CCN(S(C)(=O)=O)S(C)(=O)=O | 9.55%
27 | COC(=O)C1(Cc2ccccc2)Cc2cc3c(cc2C1=O)CCC3 (stereo not given) | 34.8%
28 | CCCCC1OCCOC1C1COCCO1 (stereo not given) | 2.55%
29 | CCN(CC)C(=O)C1CCN(Cc2c[nH]c3ccccc23)CC1 | 2.75%
30 | CC(=O)c1c(C)n(-c2ccccc2)c2c1nnc1ccccc12 | -5.65%
31 | COC(=O)[C@@H]1[C@H](O)CC[C@H]2[C@@]1(C)CC[C@@H](C)[C@]2(COC(C)=O)CC(=O)c1ccoc1 | -47.9%
32 | O=C(CN(C(=O)OC12CC3CC(CC(C3)C1)C2)C(=O)OC12CC3CC(CC(C3)C1)C2)Oc1ccc([N+](=O)[O-])cc1 | 13.6%
33 | O=C1CSC(c2ccc([N+](=O)[O-])cc2)N1c1nc(-c2ccc3c(c2)CCCC3)cs1 (stereo not given) | 1%
34 | COC(=O)CC(c1ccc2c(c1)OCO2)N1CCOCC1 (stereo not given) | 21.2%
35 | Clc1ccccc1/C=C/c1ccnnc1 | 1.35%
36 | Cn1cnc2c(=O)[nH]cnc21 | 14.7%
37 | C/C(CC(=O)Nc1cccc(Cl)c1C)=N\N=C(N)N | -23%
38 | CCOC(=O)c1ccc(N)c(C(O)(C(F)(F)F)C(F)(F)F)c1 | 92% (active)
39 | CC1(C)C(=O)CC[C@]2(C)[C@H]3C(=O)C=C4[C@H]5C[C@@](C)(C(=O)O)CC[C@]5(C)CC[C@@]4(C)[C@]3(C)CC[C@@H]12 | 0.15%
40 | COC(=O)C(O)C(O)C(O)C(O)C(O)CO (stereo not given) | -8.6%
